# Assay outcomes from PubChem BioAssay.
# TDP1 inh = TDP1 (human) enzyme inhibition | recombinant TDP1, AlphaScreen DNA substrate cleavage | AID 485290 | actives 0.28% (n = 350,000) | Potency, µM (titrated, usually from 130 µM), usual class: inhibitors; further: nearly all actives have a fitted effect of over 40% in size
# Target sequence (Q9NUW8 whole entry, looked up): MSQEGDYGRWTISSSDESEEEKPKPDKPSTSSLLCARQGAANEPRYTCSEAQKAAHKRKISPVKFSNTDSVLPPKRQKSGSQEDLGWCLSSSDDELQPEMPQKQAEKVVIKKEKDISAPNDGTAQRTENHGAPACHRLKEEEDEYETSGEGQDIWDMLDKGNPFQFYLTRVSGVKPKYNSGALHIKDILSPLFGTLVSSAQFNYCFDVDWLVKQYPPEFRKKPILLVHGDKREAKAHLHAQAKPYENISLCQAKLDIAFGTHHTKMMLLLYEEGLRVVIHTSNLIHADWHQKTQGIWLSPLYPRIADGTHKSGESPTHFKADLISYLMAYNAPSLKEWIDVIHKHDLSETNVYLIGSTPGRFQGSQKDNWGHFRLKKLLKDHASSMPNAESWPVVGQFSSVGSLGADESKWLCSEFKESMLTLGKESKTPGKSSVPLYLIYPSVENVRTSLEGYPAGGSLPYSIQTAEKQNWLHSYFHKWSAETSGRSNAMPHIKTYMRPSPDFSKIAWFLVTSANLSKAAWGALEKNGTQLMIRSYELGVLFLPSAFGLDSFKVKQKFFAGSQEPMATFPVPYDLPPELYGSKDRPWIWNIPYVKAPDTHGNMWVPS
#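 Compounds were preincubated with Tdp1 (1 nM final) for 15 min at room temperature before substrate (15 nM final) started a 5 min reaction; beads (10 ug/ml final) were then added for 10 min before AlphaScreen detection.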
# RORgamma inh = ROR gamma (mouse) transcription inhibition; P51450; Drosophila S2 Gal4-RORgamma UAS-luciferase reporter, 20 h; Potency, µM (titrated, usually from 53.6 µM), actives largely listed as inhibitors; actives 5.4% (n = 310,000); AID 2551; further: nearly all actives have a fitted effect of over 60% in size
#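 In this cell-based reporter format, copper sulfate (700 uM final) drives Gal4–ROR gamma fusion expression from a metallothionein promoter in Drosophila Schneider cells; compounds preincubated 1 hr, reporter read after 20 hr at ambient temperature.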
# DT40 TDP1 CPT = growth inhibition of DT40 Tdp1-/-;hTDP1 cells with camptothecin (screen for TDP1 inhibitors); chicken DT40 Tdp1-/-;hTDP1 cells + 20 nM CPT, ATP luminescence, 48 h; actives 12% (n = 420,000); Potency, µM (series often up to 46.2 µM), most hits filed as inhibitors; further: nearly all actives have a fitted effect of over 55% in size
#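 Chicken DT40 Tdp1-/- cells stably complemented with human TDP1 were seeded at 400 cells/well in medium containing 20 nM camptothecin, exposed to pin-transferred compounds, and grown at 37 °C for at least 48 hr. Viability was read as ATP luminescence.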
# DT40 TDP1 no CPT = qHTS for Inhibitors of human tyrosyl-DNA phosphodiesterase 1 (TDP1): qHTS in cells in absence of CPT; actives 15% (n = 420,000); Potency, µM (highest dose often 46.2 µM), most hits filed as inhibitors; DT40 Tdp1-/- hTDP1 cells, no CPT, ATP luminescence, 48 h; AID 686978, 2013; further: nearly all actives have a fitted effect of over 55% in size
#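 Seeded 400 DT40-hTDP1 cells/well (vehicle DMSO, no 20 nM CPT); pinned compounds; ≥48 hr at 37 °C; CellTiter-Glo luminescence as viability measure.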
# VP16 counter = Gal4-VP16 reporter inhibition counter-screen. Drosophila S2 Gal4-VP16 UAS-luciferase, luminescence, 20 h. Potency, µM (series often up to 53.6 µM), hits mostly inhibitors. actives 3.5% (n = 310,000);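 further: Gal4-VP16 expression switched on by copper sulfate through the metallothionein promoter; nearly all actives have a fitted effect of over 50% in size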
# A number is an active result; i = inactive; ? = inconclusive; nt = no result given; [ ] = remark or other dose. Most compounds without a hit are left out; they make up all but 19% or so of the library. The call rests on the fitted dose curve; in most records, active means well fitted curve in the direction sought with a large enough effect; inconclusive means small, poorly fitted or top-dose-only effect, or another doubt; inactive means no such curve, though single readings can be large; an effect the other way counts as inactive or inconclusive.
SMILES,TDP1 inh,RORgamma inh,DT40 TDP1 CPT,DT40 TDP1 no CPT,VP16 counter
COCc1cc(C)nc(OCC(=O)N/N=C/c2cc(C)n(-c3c(C)cccc3C)c2C)c1C#N,i,?,i,?,i
Cc1ccccc1/C=C\c1nc2ccccc2c(=O)n1Cc1ccccc1,i,i,?,?,i
Cc1ccccc1-n1c(SCc2csc(Nc3ccccc3)n2)nnc1-c1cccnc1,i,?,12µM,13µM,?
Cc1cc2c(cc1C)N(C(=O)CCl)CCN2C(=O)CCl,nt,nt,0.46µM,0.58µM,nt
O=C(CCl)N(c1ccccc1)c1ccccc1,i,14µM,2.1µM,1.8µM,?
Cc1cc(=O)oc2cc(OCC(=O)N3CC(=O)Nc4ccccc43)c(Cl)cc12,i,nt,i,i,nt
Cc1ccc(-c2csc(=Nc3ccccc3)n2Cc2ccc3c(c2)OCO3)cc1C,i,nt,?,6.51µM,nt
Cc1ccc(O)c(C(=O)CC(=O)c2ccc(C(C)(C)C)cc2)c1,nt,5.6µM,7.3µM,4.6µM,5µM
CN(CC(=O)Nc1ccc(Cl)c(C(F)(F)F)c1)C(=O)CNC(=O)C1CCCCC1,i,nt,?,16µM,nt
COC(=O)c1sccc1S(=O)(=O)N(CC(=O)Nc1cc(F)ccc1F)c1ccc(C)c(C)c1,i,nt,?,13µM,nt
O=C(CSc1ccc(Cl)cc1)NC1CCCc2ccccc21 (stereo not given),i,i,i,i,i
CCCN(CC1CC1)S(=O)(=O)c1ccc(-n2cnnn2)c(OC)c1,i,i,i,i,i
O=C1CC(c2ccco2)CC(O)=C1C=NCCN1CCN(C(=S)Nc2ccccc2)CC1 (stereo not given),nt,i,i,i,i
CC(C)c1ccc(OCC(O)CN2CCN(c3ccccc3)CC2)cc1 (stereo not given),i,i,?,?,i
COCCOC(=O)c1c(C)n(C)c2ccc(OC(=O)C3CC3)cc12,i,?,i,i,i
CC1CC(=O)N(CC(=O)Nc2ccc3c(c2)OCO3)c2ccccc2S1 (stereo not given),i,i,i,i,i
CCCCOc1ccc(/C=C(\C#N)C(=O)NC2CC2)cc1,nt,nt,?,29.1µM,nt
COc1ccc(C=NNC(=S)Nc2ccc(F)cc2)cc1OC,nt,nt,3.3µM,2.1µM,nt
Cc1ccc(-c2noc(CN(C3CCCCC3)S(=O)(=O)c3ccc(C)cc3)n2)cc1,i,nt,13µM,10µM,nt
Cn1cc(C(F)(F)F)nc1-c1ccc(OC[C@@H](O)CNCCOc2ccc(O)c(C(N)=O)c2)cc1,i,i,i,?,i
COc1ccccc1NC(=O)c1ccc(Cl)c(S(=O)(=O)N2CCCCC2)c1,i,i,?,?,i
Cc1cc(N2CCN(c3ccc([N+](=O)[O-])c4cccnc34)CC2)c2ccccc2n1,i,13µM,8.2µM,5.8µM,7.1µM
CCc1ccccc1NC(=O)c1ccc(F)c(S(=O)(=O)N2CCN(c3cccc(Cl)c3)CC2)c1,i,nt,?,?,nt
COc1ccc(NC(=O)Cn2c(=O)oc3cc(S(=O)(=O)N4CCCCC4C)ccc32)cc1 (stereo not given),i,nt,18µM,21µM,nt
Cc1ccc(C)c(OCCCCN2CCNCC2)c1C,i,i,15µM,6.5µM,i
SMILES,TDP1 inh,RORgamma inh,DT40 TDP1 CPT,DT40 TDP1 no CPT,VP16 counter
Cc1ccc([N+](=O)[O-])cc1NC(=O)CN1CCCCC1,i,i,i,i,i
Cc1cccc(NC(=S)NC(C)CCc2ccccc2)c1 (stereo not given),i,7.1µM,?,?,3.2µM
COc1ccccc1-c1noc(CCCC(=O)N2CCOCC2)n1,nt,?,i,i,i
CCN(CC)C1Oc2cc3c(cc2C(c2cc(OC)c(OC)c(OC)c2)C1C)OCO3 (stereo not given),nt,nt,2.3µM,1.2µM,nt
Cc1ccc(Cl)c2sc(N3CCN(C(=O)C4CC4)CC3)nc12,i,nt,i,?,nt
CCCCCCCCN1C(=O)[C@H](CC(=O)NCCC(C)C)C[C@@]2(C(=O)OCC)CCCC=C12,nt,nt,13µM,12µM,nt
Cc1cc(C)cc(N2C(=O)CC(Sc3ccccc3C(=O)O)C2=O)c1 (stereo not given),i,?,4.1µM,18µM,i
COc1ccccc1Nc1ncnc2c1nc1n2CCCCC1,i,nt,?,?,nt
O=S(=O)(Nc1nc2ccccc2s1)c1cc(F)ccc1F,i,i,i,i,i
COc1ccc(CCNC(=S)Nc2cc(C)ccc2C)cc1,i,i,?,?,i
Cc1ccccc1OCCOC(=O)c1c(-c2ccccc2)noc1C,nt,?,7.31µM,18.4µM,i
